Results filed as inconclusive are left out. Activity calls are given as the source filed them. The call rests on the fitted dose curve; in most records, active means well fitted cell-killing curve with a large enough effect in the repeat runs; inconclusive means weak or mixed curves, or effect the other way; inactive means flat fitted curve, though single readings scatter.
Assay: qHTS assay to identify small molecule antagonists of the constitutive androstane receptor (CAR) signaling pathway - cell viability counter screen (AID 1224837); further: nearly all actives have a fitted effect of over 45% in size
Conditions: HepG2-CYP2B6-hCAR viability, CellTiter-Fluor, 23 h, co-treated with 50 nM CITCO; series mostly up to 92.4 µM; activity change, negative = cytotoxicity: at the top concentration
Excerpt: National Center for Advancing Translational Sciences [NCATS]
NIH Chemical Genomics Center [NCGC]
U.S. Environmental Protection Agency [EPA]
National Institutes of Environmental Health Sciences [NIEHS]
National Toxicology Program [NTP]
U.S. Food and Drug Administration [FDA]
The constitutive androstane receptor (CAR) is a nuclear receptor which regulates multiple drug metabolizing enzymes (DMEs) and transporters. Activating CAR will generally increase the transcription and subsequent translation of CYP2B6 and CYP3A4. These two DMEs represent about 50% of the drug metabolizing potential in the body. When CAR is deactivated, the metabolizing potential in the body will decrease, subsequently increasing the toxicity in the body or lowering the therapeutic potential of a pro-drug. Recently, there have also been studies performed indicating CARs role in energy metabolism and cancer therapy. Therefore, inhibiting CARs activity could have a potential effect on diabetes and cancer. Identifying environmental toxins and compounds which modulate CAR, through the use of the Tox21 10K compound collection, will be an important step in determining the toxicity and potential therapeutic effects these factors will have on the human body. To differentiate true CAR antagonists from cytotoxic substances, the assay is multiplexed with a cell viability assay.
Tox21 Assay Protocol Summary:
A double-stable (hCAR and CYP2B6-2.2kb) transfected cell line, derived from human hepatoma (HepG2) cells, was utilized for the duration of the quantitative high-throughput screens. The HepG2-CYP2B6-hCAR cells were dispensed at 2500 cells/4 uL/well in 1536-well white solid bottom plates using a Multidrop Combi. After the assay plates were incubated at 37 C/5% CO2 for 4 hrs, 23 nL of compounds at 15 concentrations (from 5-48 columns) or positive control (from 1 to 4 columns) were transferred to the assay plates using a Pintool station. One uL of CITCO (final concentration = 50 nM) was added, using a Flying Reagent Dispenser, inside each well. After a 23 hr incubation period at 37 C/5% CO2, 1 uL of CellTiter-Fluor reagent was added into each well of the assay plates using a Flying Reagent Dispenser. The fluorescence intensity in the plates was then measured using a ViewLux plate reader.
On the % scale 0 is the no-effect control and ±100 the full control effect; potency means the concentration at half of the fitted maximal effect.

Row | SMILES | activity change, negative = cytotoxicity | Potency
1 | CC(C)=CC1CC(C)CCO1 (stereo not given) | -7.39% (inactive) | 
2 | C#CC(O)CCC (stereo not given) | 0.823% (inactive) | 
3 | COC(=O)CC#N | -0.666% (inactive) | 
4 | CC1CCCCN1CCCOC(=O)c1ccc(OC2CCCCC2)cc1 (stereo not given) | -13.6% [at 42.5 µM] (inactive) | 
5 | CCCCN(CCCC)CCC(O)c1cc2c(Cl)cc(Cl)cc2c2cc(C(F)(F)F)ccc12 (stereo not given) | -0.948% [at 42.5 µM] (inactive) | 
6 | C(=C/c1ccccc1)/c1ccccc1 | -2.46% (inactive) | 
7 | O=Cc1ccc(F)cc1 | 6.1% (inactive) | 
8 | O=C(Nc1ccc(Cl)c(Cl)c1)c1cc(Cl)cc(Cl)c1O |  | 7.7 µM (active)
9 | CCCCCCCC(C)=O | 0.0971% (inactive) | 
10 | CCCCC(CC)COC(=O)c1ccc(O)cc1 (stereo not given) |  | inactive
11 | CCCCCCCCCCCCCC[n+]1ccccc1 |  | 9.69 µM (active)
12 | COc1ccc(-n2nc(CCC(=O)N(C)O)cc2-c2ccc(Cl)cc2)cc1 | -5.7% [at 42.5 µM] (inactive) | 
13 | Cc1cccc(C)n1 | 4.27% (inactive) | 
14 | Oc1ccc(-c2ccccc2)c(Cl)c1 | 1.16% (inactive) | 
15 | CCCCCCC(C)OC(=O)COc1nc(F)c(Cl)c(N)c1Cl (stereo not given) | 7.26% (inactive) | 
16 | CCc1cccc(CC)c1NC(=O)C(=O)O | 0.164% (inactive) | 
17 | N[C@@H](CSSC[C@H](N)C(=O)O)C(=O)O | -3.15% [at 0.349 µM] (inactive) | 
18 | Brc1ccccn1 | 0.0881% (inactive) | 
19 | CCCOc1sc(C(=O)N2CCC(c3cc(CN)ccc3F)CC2)c(C)c1Br |  | 62.8 µM (active)
20 | Clc1ccc(C(c2ccccc2Cl)C(Cl)Cl)cc1 (stereo not given) |  | inactive

Row | SMILES | activity change, negative = cytotoxicity | Potency
21 | CC(C)(c1cc(Br)c(O)c(Br)c1)c1cc(Br)c(O)c(Br)c1 |  | inactive
22 | c1cc2c3c(c1)ccc1cccc(c13)C2 | -0.452% (inactive) | 
23 | CC(C)c1ccc(O)c(C(C)C)c1 | -14.9% (inactive) | 
24 | C=CC(C)(CCC=C(C)C)OC(=O)/C=C/c1ccccc1 (stereo not given) | 2.12% (inactive) | 
25 | CCC(C)C(=O)OC (stereo not given) | -0.938% (inactive) | 
26 | CC(CN(C)C)CN1c2ccccc2CCc2ccccc21 (stereo not given) | -17.2% [at 42.5 µM] (inactive) | 
27 | CC1=CP(=O)(c2ccccc2)CC1 (stereo not given) | 10.7% (inactive) | 
28 | Cc1cccc(Br)c1 | 2.96% (inactive) | 
29 | O=c1cccc[nH]1 | 2.05% (inactive) | 
30 | CC(C)(C)c1cc(CCC(=O)NCCCCCCNC(=O)CCc2cc(C(C)(C)C)c(O)c(C(C)(C)C)c2)cc(C(C)(C)C)c1O | 15.4% (inactive) | 
31 | O=S(=O)(O)c1cc(S(=O)(=O)O)c2ccc3c(S(=O)(=O)O)cc(S(=O)(=O)O)c4ccc1c2c43 | 0.0028% [at 19 µM] (inactive) | 
32 | CCCCCCCC(=O)OCC | 4% (inactive) | 
33 | O=C=NCc1cccc(CN=C=O)c1 | -0.191% [at 19 µM] (inactive) | 
34 | CC1=C(/C=C/C(C)=C/C=C/C(C)=C\C=O)C(C)(C)CCC1 | -14.5% (inactive) | 
35 | CC1(C)COCN1 | 2.38% (inactive) | 
36 | Brc1ccccc1-c1ccccc1 | -2.49% (inactive) | 
37 | CCC(C)(C)c1cc(O)c(C(C)(C)CC)cc1O | -10.5% (inactive) | 
38 | CC1CCCNC1 (stereo not given) | -18.3% (inactive) | 
39 | CCCC(=O)OCC(COC(=O)CCC)OC(=O)CCC | 4.56% (inactive) | 
40 | O=C(O)c1cccc(Cl)n1 | 1.9% (inactive) | 

From PubChem BioAssay (Tox21)
